Assay results from PubChem BioAssay (NCATS).
Records with an inconclusive call do not appear. A call without a number means that no potency is given here. Calls of active or inactive are those of the source. Unless noted, calls come from the whole dose curve; as a rule, active = well fitted curve in the direction sought with a large enough effect; inconclusive = small, poorly fitted or top-dose-only effect, or another doubt; inactive = no such curve, though single readings can be large; an effect the other way counts as inactive or inconclusive.

Experiments:
[1] = ZIKV-mCherry secondary qHTS for Zika virus inhibitors (AID 1347158); note: potency is the fitted concentration of half-maximal effect
How it was run: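 After overnight seeding at 37 °C, Vero cells receive compound and then ZIKV-mCherry (MOI 1). Following 48-72 h infection, cells are fixed, counterstained with Hoechst, and imaged; percent infected cells is derived from an mCherry intensity cut-off of 450 RFU.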

[2] = qHTS of pediatric cancer cell lines to identify multiple opportunities for drug repurposing: Primary screen for SK-N-SH cells (AID 1347098); conditions: SK-N-SH viability, CellTiter-Glo luminescence, 48 h; note: potency is the fitted concentration of half-maximal effect; nearly all actives have a fitted effect of over 65% in size
How it was run: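 Cells (500-1,000/well) rested 5 h, then received compounds for 48 h; metabolically active cells were measured by CellTiter-Glo luminescence. Final concentrations spanned up to 46 µM (MIPE, 11-point) or 0.59 nM-46 µM (NPC, 8-point) in primary screens, 11-point in follow-ups.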

[3] = qHTS of pediatric cancer cell lines to identify multiple opportunities for drug repurposing: Primary screen for Rh18 cells (AID 1347102); conditions: Rh18 rhabdomyosarcoma viability, CellTiter-Glo luminescence, 48 h; note: potency is the fitted concentration of half-maximal effect; nearly all actives have a fitted effect of over 65% in size
How it was run: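 Cells (500-1,000/well) in growth media were settled 5 h at 37 degrees C, then given compounds for 48 h. Viability was read as CellTiter-Glo luminescence. Primary runs used MIPE at 11 points (0.78 nM-46 µM) and NPC at 8 points (0.59 nM-46 µM); follow-ups used 11 points.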

[4] = qHTS of pediatric cancer cell lines to identify multiple opportunities for drug repurposing: Primary screen for MG 63 (6-TG R) cells (AID 1347105); conditions: MG 63 (6-TG R) viability, CellTiter-Glo, 48 h; note: potency is the fitted concentration of half-maximal effect; nearly all actives have a fitted effect of over 50% in size
How it was run: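 Readout: CellTiter-Glo luminescence, 48 h treatment. Controls DMSO (neutral) and bortezomib 2.3 µM final (positive). Potency and efficacy taken from primary-screen concentration-response curves.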

[5] = molecular target: Cytochrome P450 3A4 (Homo sapiens) (UniProt P08684); assay: Cytochrome P450 family 3 subfamily A member 4 (CYP3A4) small molecule antagonists: luciferase qHTS assay (AID 1645841; active = well fitted curve in the direction sought with a large enough effect in the repeat runs; an effect the other way counts as inactive or inconclusive; note: nearly all actives have a fitted effect of over 45% in size)
Sequence of Cytochrome P450 3A4 (Homo sapiens) (P08684 whole entry, looked up): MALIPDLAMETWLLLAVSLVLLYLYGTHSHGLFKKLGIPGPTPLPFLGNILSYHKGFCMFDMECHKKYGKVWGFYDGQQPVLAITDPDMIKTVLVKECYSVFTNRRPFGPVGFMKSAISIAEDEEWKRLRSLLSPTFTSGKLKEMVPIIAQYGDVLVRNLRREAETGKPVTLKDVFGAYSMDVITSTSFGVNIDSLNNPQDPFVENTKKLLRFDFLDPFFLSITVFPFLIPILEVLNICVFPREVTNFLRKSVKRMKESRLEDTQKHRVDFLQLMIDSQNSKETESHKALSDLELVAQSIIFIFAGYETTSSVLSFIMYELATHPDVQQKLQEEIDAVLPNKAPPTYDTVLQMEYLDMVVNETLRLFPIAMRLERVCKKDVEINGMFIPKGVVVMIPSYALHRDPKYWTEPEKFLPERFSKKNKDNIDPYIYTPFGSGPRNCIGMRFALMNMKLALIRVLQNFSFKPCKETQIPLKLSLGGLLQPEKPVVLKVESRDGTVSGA
How it was run: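 P450-Glo CYP3A4 enzyme with proluciferin substrate was preincubated with DMSO-dissolved compounds for 10 min at room temperature. NADPH regeneration solution started a 1 h reaction. Detection reagent stopped it, and luminescence was read after 20 min.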

[6] = Counterscreen qHTS for small molecule stabilizers of the endoplasmic reticulum resident proteome: GLuc-NoTag assay (AID 1508627);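 note: SH-SY5Y cells given compound then 100 nM thapsigargin to empty ER calcium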
How it was run: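 SH-SY5Y cells stably expressing constitutively secreted GLuc (no SERCaMP tag) were pre-incubated 5 h, treated with compound for 19 h, then 100 nM thapsigargin for 4 h at 37C; medium GLuc read by coelenterazine luminescence.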

[7] = Confirmatory qHTS for small molecule stabilizers of the endoplasmic reticulum resident proteome: Secreted ER Calcium Modulated Protein (SERCaMP) assay (AID 1508628); note: potency is the fitted concentration of half-maximal effect; nearly all actives have a fitted effect of over 40% in size
How it was run: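 We seeded SH-SY5Y-GLuc-SERCaMP cells, added compounds (three concentrations in the primary run, eleven up to 76.6 uM in confirmation), incubated 16 h, depleted ER calcium with thapsigargin, and read luciferase 4 h later.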

[8] = S16 Schwann cell viability assay (CellTiter-Glo assay) (AID 624031);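 note: native untransfected S16 rat Schwann cells; cellular ATP luminescence as a viability measure; nearly all actives have a fitted effect of over 70% in size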
How it was run: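 Parental S16 cells, 24 h compound, 37 °C. ATP-luminescence viability; DMSO = 0% activity, empty wells as reference; curves classified by fit quality and efficacy.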

[9] = S16 Schwann cell PMP22 intronic element firefly luciferase assay (AID 624032); note: nearly all actives have a fitted effect of over 30% in size
How it was run: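 Rat S16 Schwann cells stably carrying a PMP22 intronic element-driven Fluc reporter were seeded overnight, then exposed to compounds for 24 h at 37 °C. Luminescence was normalized to PTC124 (positive control) and DMSO (0% activity).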

[10] = system: AA1029; assay: qHTS profiling for inhibitors of Plasmodium falciparum proliferation (AID 504749); note: nearly all actives have a fitted effect of over 60% in size; note: potency is the fitted concentration of half-maximal effect; conditions: P. falciparum in erythrocytes, SYBR Green DNA, 72 h; series mostly up to 28.7 µM
How it was run: (§1)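 P. falciparum-infected erythrocytes (0.3% parasitemia, 2.5% hematocrit final) were exposed to compounds for 72 h at 37 C in 5% CO2, then lysed with SYBR Green buffer overnight at room temperature; parasite DNA fluorescence was normalized to artemisinin and DMSO controls.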

[11] = system: CP211; assay: as above; conditions: P. falciparum in erythrocytes, SYBR Green DNA, 72 h; series mostly up to 28.7 µM
How it was run: as §1

[12] = system: CP217; assay: as above; conditions: P. falciparum in erythrocytes, SYBR Green DNA, 72 h; series mostly up to 28.7 µM
How it was run: as §1

[13] = system: CP252; assay: as above; conditions: P. falciparum in erythrocytes, SYBR Green DNA, 72 h; series mostly up to 28.7 µM
How it was run: as §1

[14] = system: CP297; assay: as above; conditions: P. falciparum in erythrocytes, SYBR Green DNA, 72 h; series mostly up to 28.7 µM
How it was run: as §1

[15] = system: CP315; assay: as above; conditions: P. falciparum in erythrocytes, SYBR Green DNA, 72 h; series mostly up to 28.7 µM
How it was run: as §1

[16] = system: FAB9; assay: as above; conditions: P. falciparum in erythrocytes, SYBR Green DNA, 72 h; series mostly up to 28.7 µM
How it was run: as §1

[17] = system: ICS; assay: as above; conditions: P. falciparum in erythrocytes, SYBR Green DNA, 72 h; series mostly up to 28.7 µM
How it was run: as §1

[18] = system: JCK; assay: as above; conditions: P. falciparum in erythrocytes, SYBR Green DNA, 72 h; series mostly up to 28.7 µM
How it was run: as §1

[19] = system: PC15; assay: as above; conditions: P. falciparum in erythrocytes, SYBR Green DNA, 72 h; series mostly up to 28.7 µM
How it was run: as §1

[20] = molecular target: Ubiquitin carboxyl-terminal hydrolase 1 (Homo sapiens) (UniProt O94782); assay: Inhibitors of USP1/UAF1: Pilot qHTS (AID 504865);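 note: rhodamine fluorescence freed from ubiquitin-rhodamine substrate followed over time; top concentration of the series differs between compounds; nearly all actives have a fitted effect of over 35% in size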
Sequence of Ubiquitin carboxyl-terminal hydrolase 1 (Homo sapiens) (O94782 whole entry, looked up): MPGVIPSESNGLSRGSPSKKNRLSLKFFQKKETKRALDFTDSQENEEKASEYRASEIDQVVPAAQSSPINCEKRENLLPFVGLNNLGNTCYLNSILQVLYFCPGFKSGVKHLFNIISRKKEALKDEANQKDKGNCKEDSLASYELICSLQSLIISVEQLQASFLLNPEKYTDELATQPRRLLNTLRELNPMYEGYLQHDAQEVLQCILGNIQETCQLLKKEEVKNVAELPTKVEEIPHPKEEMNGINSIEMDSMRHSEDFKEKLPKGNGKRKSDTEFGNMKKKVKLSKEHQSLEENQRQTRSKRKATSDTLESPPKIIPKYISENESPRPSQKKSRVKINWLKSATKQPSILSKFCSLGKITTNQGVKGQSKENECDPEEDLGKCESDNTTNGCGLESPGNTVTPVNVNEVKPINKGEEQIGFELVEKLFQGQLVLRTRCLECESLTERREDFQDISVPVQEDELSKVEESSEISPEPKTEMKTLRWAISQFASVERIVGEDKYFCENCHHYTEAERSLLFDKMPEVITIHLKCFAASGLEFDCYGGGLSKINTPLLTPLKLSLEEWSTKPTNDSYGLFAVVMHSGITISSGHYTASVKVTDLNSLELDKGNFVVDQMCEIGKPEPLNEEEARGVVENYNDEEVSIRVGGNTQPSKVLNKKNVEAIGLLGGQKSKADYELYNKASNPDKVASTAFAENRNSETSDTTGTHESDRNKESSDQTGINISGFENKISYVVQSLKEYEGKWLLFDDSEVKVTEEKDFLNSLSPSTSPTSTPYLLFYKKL
How it was run: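 In 50mM HEPES pH 7.8 containing 0.5mM EDTA, 1mM TCEP, 0.1 mg/ml BSA and 0.01% Tween-20, 1nM USP1/UAF1 is exposed to compound for 15 min, then Ub-Rho (150nM final) is added and fluorescence is read over time.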

For `O=C(NCc1ccc(Oc2ccccc2)cc1)c1nc(-c2cc(Br)c(O)c(Br)c2)no1`, the Potency [1] was 7.08 µM (active).

In the case of `CCN(CC)c1ccc(C(=C2C=CC(=[N+](CC)CC)C=C2)c2cc(S(=O)(=O)O)ccc2S(=O)(=O)[O-])cc1`, the Potency [2] is reported as 3.86 µM (active), the Potency [3] is reported as 11.9 µM (active) and the Potency [4] is reported as 16.8 µM (active).

For `Cc1ccc(C(=O)N2CCN(c3ccc([N+](=O)[O-])cc3)CC2)cc1Cl`, the outcome [5] was “inactive”.

In the case of `Oc1ccc(Nc2nc(-c3ccc(Cl)cc3)cs2)cc1`, the Potency [6] is reported as “inactive” and the Potency [7] is reported as 2 µM (active).

In the case of `O=C(CC1NCCC[C@H]1O)Cn1cnc2cc(Br)c(Cl)cc2c1=O` (stereo partly drawn), the outcome [8] is reported as “inactive”, the Potency [9] is reported as “inactive” and the Potency [10] is reported as 1 µM (active). The Potency [11] was 3.38 µM (active), the Potency [12] was 3.16 µM (active) and the Potency [13] was 1.12 µM (active). For the same compound, the Potency [14] was 3.38 µM (active), the Potency [15] was 3.01 µM (active) and the Potency [16] was 1 µM (active). For the same compound, the Potency [17] was 1.12 µM (active), the Potency [18] was 2.82 µM (active) and the Potency [19] was 0.891 µM (active).

With `CCCCC(=O)N(Cc1ccc(-c2ccccc2-c2nn[nH]n2)cc1)C(C(=O)O)C(C)C` (stereo not drawn) the Potency [20] was “inactive”, the outcome [8] was “inactive” and the Potency [9] was “inactive”. The Potency [10] was “inactive”, the Potency [11] was “inactive” and the Potency [12] was “inactive”. The Potency [13] was “inactive”, the Potency [14] was “inactive” and the Potency [15] was “inactive”. The Potency [16] was “inactive”, the Potency [17] was 7.94 µM (active) and the Potency [18] was “inactive”. For the same compound, the Potency [19] was “inactive”.

In the case of `Clc1ccccc1CNCC1CCC(CNCc2ccccc2Cl)CC1` (stereo not drawn), the Potency [20] is reported as “inactive”.
